Source: the supplement of paper PMC10338343
± gives the standard deviation.

Legend:
[1] = test system: MILI (PIWIL2) piRISC loaded with L1MC piRNA (26 nt); test: pre-steady-state target cleavage rate (min^-1); guide: L1MC piRNA 5'p-UAACUAAAUACUAUGCAAGCUGUAGG; higher = faster piRNA-guided slicing of the target;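 also: 1 nM active piRISC with 0.1 nM target library at 33 °C single turnover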
Procedure, shortened: (§1)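 The pre-steady-state cleavage rate was derived from a burst-and-steady-state fit of Cleave-'n-Seq data. For these assays, 1 nM active affinity-purified piRISC loaded with a single synthetic guide was mixed with […] a transcribed, DNA-blocked target RNA library in HEPES–potassium acetate buffer at 33 °C, with or without 500 nM GTSF1 partner protein, for 0–8 or 0–960 min. Sequencing counts of uncleaved targets were normalised to depth and to weakly complementary targets, and k3 was capped at 0.0001 min^-1 after three trials were pooled.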

[2] = test system: EfPiwi piRISC loaded with L1MC piRNA (26 nt); test: pre-steady-state target cleavage rate (min^-1); auxiliary factor: none (no Gtsf1); guide: L1MC piRNA 5'p-UAACUAAAUACUAUGCAAGCUGUAGG; MIWI and MILI are mouse PIWI proteins and EfPiwi is from a freshwater sponge; tags in brackets are library labels; higher = faster piRNA-guided slicing of the target
Procedure, shortened: as §1

[3] = auxiliary factor: none (no GTSF1)
[4] = auxiliary factor: 500 nM mouse GTSF1

| Sequence | pre-steady-state target cleavage rate [1, 3] | pre-steady-state target cleavage rate [2] | pre-steady-state target cleavage rate [1, 4] |
| --- | --- | --- | --- |
| UCCUGGAACAGCUUGCUAUCAUAAAUCAAA [g15:g23:cont:t1A] | < 0.0001 | < 0.0001 | – |
| UCCUGGUACAGCUUGCAUAGUAUUUAAGUUA | 0.0123 ± 0.0043 | 0.00555 ± 0.0052 | 0.22 ± 0.041 |
| UCCUGGAUGUGCUUGCAUAGUAUCUUAGUUA | 0.0069 ± 0.0028 | 0.0107 ± 0.0064 | 0.135 ± 0.019 |
| UCCUGCUACAGCUUGCAAUCUAUUUUCAAA | – | < 0.0001 | 0.00419 ± 0.0036 |
| UCCUGGUACAGCUUGGUUAGUAUUUAGAAA | – | < 0.0001 | 0.043 ± 0.016 |
| UCCUGGAUGUCGAAGGAUAGUAUUUAGUUA | – | < 0.0001 | – |
| UCCUGGAUGUCGAACCUAUGUAUUUAGUUA | – | < 0.0001 | – |
| UCCUGGAUGUCGAAGCAUAGUAUUUAGAUA | – | < 0.0001 | 0.00991 ± 0.0044 |
| UCCUGGAUGUCGAAGCAUAGUAUUUAGUUU [g2:g16:cont:t1U] | 0.00447 ± 0.0018 | < 0.0001 | 0.0307 ± 0.0082 |
| UCCUGGAUGUCGAACCAUAGUAGUUUAGUUA | – | < 0.0001 | < 0.0001 |
| UCCUGCUACAGCUUGCAUAGAAUUUUCAAA | – | < 0.0001 | 0.0169 ± 0.0066 |
| UCCUGGAUGUCGUUGCAUAGUAUAAUGUUA | – | < 0.0001 | 0.0201 ± 0.011 |
| UCCUGGAUGUCGAUGCAUACUUUUUAGUUA | – | < 0.0001 | – |
| UCCUGGAUGUCCUUGCAUAGUAAUUACUUA | – | < 0.0001 | 0.0143 ± 0.0067 |
| UCCUGGAUCAGGUUGCAUAGUAUUUUCAAA | – | < 0.0001 | 0.07 ± 0.023 |
| UCCUGGAUGUCGAUGCAUAGUAUUCAGUUA | – | < 0.0001 | 0.0263 ± 0.0083 |
| UCCUGGAUGUCCUUGCAUAGUUUUUACUUA | – | < 0.0001 | 0.00658 ± 0.0044 |
| UCCUGGAUGUCGAAGCAUAGUAUUUAGUCA | 0.00315 ± 0.0019 | < 0.0001 | 0.0245 ± 0.0057 |
| UCCUGGAUGUCCAUGCAUAGUAUUAAGUUA | – | < 0.0001 | 0.0665 ± 0.018 |
